Screening data: PubChem, National Center for Advancing Translational Sciences (NCATS)
This is a sample that favours compounds with a hit; in the whole collection about 12% have one here.
SARS PLP yeast – qHTS of Yeast-based Assay for SARS-CoV PLP; S. cerevisiae expressing SARS-CoV PLpro, growth rescue; Potency, µM (titrated, usually from 32.9 µM), usual class: activators; hit rate 0.19% among 330,000; note: nearly all actives have a fitted effect of over 55% in size
Shiga inhibitor – A qHTS for Small Molecule Inhibitors of Shiga Toxin; inhibition, % at 38.7 µM; hit rate 9.2% among 290,000; AID 2315, 2010; Vero cells, Shiga toxin protein synthesis inhibition reporter; in the data active = inhibition mostly above about 28%, no sharp cut-off; inactive = mostly below about 43%
Cycloheximide cs – Cycloheximide Counterscreen for Small Molecule Inhibitors of Shiga Toxin. cell reporter, cycloheximide protein synthesis inhibition counterscreen. max response, %. hit rate 12% among 300,000. AID 2314, 2010; in the data active = max response mostly above about 13%, no sharp cut-off; inactive = mostly below about 14%; note: read at 38.3 µM for the half of the compounds with a filed dose
NS1 function inh – qHTS Assay for Inhibitors of Influenza NS1 Protein Function | AID 2326, 2010 | Potency, µM (titrated, usually from 46.1 µM) | hit rate 0.4% among 270,000; note: actives are rising curves; nearly all actives have a fitted effect of over 50% in size
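Growth recovery, yeast-based: influenza A NS1 expressed in S. cerevisiae causes slow growth, and suppressors are detected by OD600. The parent strain without NS1 is used as positive control.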
Each line names hits and unclear results; the compound was inactive in the other large screens. Unless noted, calls come from the whole dose curve.

COc1ccc(OC)c(CNc2ccc3c(c2)nc(C)n3C)c1	Cycloheximide cs 9.4
CCCCCCNC(=O)CCCCCNS(=O)(=O)c1ccc(Br)cc1	none (no result: NS1 function inh)
O=C(NCCCCCCOC1=NS(=O)(=O)c2ccccc21)C(=O)Nc1ccccc1	none (no result: NS1 function inh)
O/N=C/c1cc(Cl)ccc1OCc1ccccc1Cl	none
O/N=C/c1cn(-c2ccc(Cl)cc2)nn1	Cycloheximide cs 37.0 (no result: NS1 function inh)
CCS(=O)(=O)N1CCC(c2nc(-c3ccc(C(F)(F)F)cc3)no2)CC1	none
CC(C)(C)NC(=O)C(c1ccccn1)N(C(=O)C1CSC(=O)C1)c1ccc(F)cc1 (centres undefined)	none
Cc1ccc(S(=O)(=O)N(CC(=O)N2CCCCCC2)c2ccccc2F)cc1	none
C[C@]12c3[nH]c4ccc(Cl)cc4c3CCN1C(=O)[C@@H](CC(=O)NCCc1ccccn1)C[C@@H]2C(=O)N1CCCCC1	none (no result: Shiga inhibitor, Cycloheximide cs, NS1 function inh)
C(=N\Nc1ccccc1)/c1nc2ccccc2s1	Shiga inhibitor 135, Cycloheximide cs 64
O=S(=O)(c1ccccc1)N1CCN(c2nc3ccccc3s2)CC1	NS1 function inh inconclusive
COc1ccc2nc(NCN3C(=O)c4ccccc4C3=O)sc2c1	none (no result: SARS PLP yeast, Shiga inhibitor, Cycloheximide cs)
Cc1nn(-c2ccccc2)cc1/C=N/O	none
COc1ccc(C(=O)C2CCN(C(=S)NCC3CCCO3)CC2)cc1 (centres undefined)	none (no result: NS1 function inh)
CCOc1cc(CNCCc2ccc(S(N)(=O)=O)cc2)ccc1OCC(=O)NC(C)(C)C	none (no result: SARS PLP yeast)
CCC(C)NS(=O)(=O)c1ccc(F)c(C(=O)Nc2c(F)cc(F)cc2Br)c1 (centres undefined)	none (no result: NS1 function inh)
Cc1ccc(NC(=O)Cn2nc(-c3ccco3)ccc2=O)cc1Cl	none
CN(C)c1cccc(C(=O)NC2CCCCCC2)c1	Shiga inhibitor 43.4, Cycloheximide cs 39.5
O=C(CCNS(=O)(=O)c1ccccc1C(F)(F)F)N1CCN(c2ccccc2O)CC1	none (no result: Shiga inhibitor, Cycloheximide cs, NS1 function inh)
CC(C)CCC1(C)NC(=O)N(CC(=O)Nc2ccc3c(c2)OCCO3)C1=O (centres undefined)	none (no result: Shiga inhibitor, Cycloheximide cs, NS1 function inh)
Cc1ccnc(NC(=O)c2ccc(Cl)c(NC(=O)c3ccccc3C)c2)c1	Cycloheximide cs 16.4
CN(C)c1ccc(/C=N/NC(=O)COc2ccccc2)cc1	Shiga inhibitor 44, Cycloheximide cs 38 (no result: NS1 function inh)
COc1ccc(C(=O)c2coc3ccc(O)cc23)cc1	Shiga inhibitor 43, Cycloheximide cs 46
CCN(CC)S(=O)(=O)c1cc(C(=O)c2nccn2C)ccc1Cl	none (no result: NS1 function inh)
O=C(COC(=O)/C=C/c1cccc(C(F)(F)F)c1)NCc1ccco1	none (no result: Shiga inhibitor, Cycloheximide cs, NS1 function inh)
Cc1ccc(NC(=O)CC2(CC(=O)O)CCCC2)c(C)c1	none
CC1=NN(C(=O)c2ccc(C)cc2)C(O)(C(F)(F)OC(F)(F)F)C1 (centres undefined)	Shiga inhibitor 72, Cycloheximide cs 31
COc1ccc2c(c1)CCc1c(C(=O)NCCCn3ccnc3)noc1-2	none
CCN1CCN(C2=C(NS(=O)(=O)c3ccc(C)cc3)C(=O)c3ccccc3C2=O)CC1	Cycloheximide cs 23.1
CC(=O)c1ccc(NC(=O)N2C3CCC2CC(O)(c2cccnc2)C3)cc1 (centres undefined)	none (no result: NS1 function inh)
CCOC(=O)c1ccccc1NC(=O)c1cn(CC)c2nc(C)ccc2c1=O	Shiga inhibitor 63.6, Cycloheximide cs 40.4
Cc1ccc(C(=O)c2coc3ccc(O)c(CN4CCN(C)CC4)c23)cc1	Shiga inhibitor 73, Cycloheximide cs 15
O=C(NNC(=S)NC(=O)c1cccs1)c1ccc(O)cc1	Shiga inhibitor 28
CCN/N=C(\Cc1nc2ccccc2[nH]1)c1ccccc1	Cycloheximide cs 20
COc1cccc(/C=C2/Oc3ccccc3N(CC(=O)NCC3CCCO3)C2=O)c1 (centres undefined)	none
CC(C)(C)CC(=O)NC(=S)NCCc1ccccc1	Cycloheximide cs 30
CCOC(=O)c1cc(NC(=O)N(C)C2CCCCC2)c(C)nc1C	none
Cc1cc(C)c(C(=O)CN2C(=O)NC3(CCCCCC3)C2=O)cc1C	Shiga inhibitor 41, Cycloheximide cs 53 (no result: NS1 function inh)
CC(=O)c1cccc(NC(=O)CSc2ccc(-c3ccc4c(c3)OCO4)nn2)c1	none
Cc1nc(NC(N)=S)sc1C(=O)Nc1ccccc1	SARS PLP yeast inconclusive
C(=N\NC1=NCCN1)/c1ccncc1	none
O=C(CCS(=O)(=O)c1ccc(F)cc1)Nc1nc(-c2ccncc2)cs1	none
Cc1ccc(-n2nc(C)c(NC(=O)CCl)c2C)cc1C	Shiga inhibitor 101, Cycloheximide cs 33
CCc1ccc2c(CN3CCC(C(=O)OC)CC3)cc(=O)oc2c1	Cycloheximide cs 16
O=C(NNC(=O)c1ccco1)c1cccc([N+](=O)[O-])c1	none
CCCCc1ccc(NC(=O)CC(C)(C)C)cc1	Shiga inhibitor 164.2, Cycloheximide cs 144.0
Cc1cc(C(F)(F)F)n2ncc(-c3ccc(F)cc3)c2n1	none
CC(CC(=O)Nc1ccc2c(c1)OCCO2)c1ccccc1 (centres undefined)	Shiga inhibitor 54.5, Cycloheximide cs 41.5
CC(=C/c1ccccc1)/C=N/Nc1nc(N2CCCCC2)nc(N2CCCCC2)n1	none
Cc1cc(C(=O)Cn2ncc(Cl)c(Cl)c2=O)c(C)n1CC(F)(F)F	Cycloheximide cs 24
O=C(NNC(=S)NC(=O)c1ccco1)c1ccc(NC(=O)c2ccccc2)cc1	none (no result: NS1 function inh)
Cc1cccc(C2c3[nH]c4ccccc4c3CCN2C(=O)c2noc3c2CCCC3)n1 (centres undefined)	none
Cc1nn(-c2ccc(N3CCCCC3)nn2)c(C)c1CCC(=O)Nc1cccc(F)c1	Shiga inhibitor 84, Cycloheximide cs 44, NS1 function inh inconclusive
CN(Cc1ccccc1)C(=O)COC(=O)c1ccc2c(c1)OCO2	Shiga inhibitor 54, Cycloheximide cs 33
COc1ccc(NC(=O)CC(C)c2ccccc2)c([N+](=O)[O-])c1 (centres undefined)	Cycloheximide cs 19
COc1ccc(CCNC(=O)c2ccccc2)cc1	Shiga inhibitor 117, Cycloheximide cs 28
COc1ccc(/C=N/NC(=O)COc2ccc(Cl)cc2Cl)cc1Cn1nc(C)cc1C	none
Cc1cccc2cc3c(nc12)-c1ccccc1C3=O	Shiga inhibitor 43, Cycloheximide cs 17
COc1ccccc1Nc1ncc(-c2cccs2)s1	Shiga inhibitor 107.9, Cycloheximide cs 40.2
CCN(CC)c1ccc(/C=N/NC(=O)CC(C)C)cc1	Shiga inhibitor 47.3, Cycloheximide cs 47.3
Cc1ccc(C(=O)NCc2cccnc2)cc1S(=O)(=O)Nc1ccccc1	none (no result: NS1 function inh)
CC(Cn1cncn1)NC(=O)c1cc(COc2cccc(C(F)(F)F)c2)on1 (centres undefined)	none
S=C(NCCN1CCOCC1)Nc1ccc(Cl)c(Cl)c1	none
O=C(Nc1ccccc1Cl)OCc1cncs1	Cycloheximide cs 17.4
Cc1ccc(NC(=O)c2cnccn2)c(Br)c1	Cycloheximide cs 26 (no result: Shiga inhibitor)
c1ccc(Nc2nc(-c3cccs3)cs2)nc1	Shiga inhibitor 88, Cycloheximide cs 33
O=C(N/N=C/c1ccc(Br)cc1)c1ccc(Br)o1	Shiga inhibitor 65, Cycloheximide cs 51
O=C1CCc2cc(S(=O)(=O)NCc3ccccc3Cl)ccc2N1	none (no result: Shiga inhibitor, Cycloheximide cs, NS1 function inh)
